Measured values taken from PubChem BioAssay (NCI).
Compounds without any hit were thinned out: in the full panel of roughly 83,000, 20% have a hit.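 Activity criterion: percent growth below 10, measured after cells in 96-well plates were exposed to a single compound concentration for 48 hours.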 The source made the active and inactive calls.

Tests used:
Test in all cases: NCI-60 one-dose screen, 48 h (100 = growth as untreated, 0 = no growth, -100 = all killed)
[1] = test system: NCI-H23 lung; settings: 10 µM unless noted
[2] = test system: NCI-H226 lung; settings: 10 µM unless noted
[3] = test system: NCI-H322M lung; settings: 10 µM unless noted
[4] = test system: HOP-62 NSCLC; settings: 10 µM unless noted
[5] = test system: NCI-H460 lung; settings: 10 µM unless noted
[6] = test system: HOP-92 NSCLC; settings: 10 µM unless noted
[7] = test system: NCI-H522 lung; settings: 10 µM unless noted
[8] = test system: A549/ATCC NSCLC; settings: 10 µM unless noted
[9] = test system: 786-0 renal; settings: 10 µM unless noted
[10] = test system: COLO 205 colon; settings: 10 µM unless noted
[11] = test system: DU-145 prostate; settings: 10 µM unless noted
[12] = test system: K-562 leukemia; settings: 10 µM unless noted
[13] = test system: MALME-3M melanoma; settings: 10 µM unless noted
[14] = test system: MDA-MB-231 breast; settings: 10 µM unless noted
[15] = test system: RXF 393 renal; settings: 10 µM unless noted
[16] = test system: SF-268 CNS; settings: 10 µM unless noted
[17] = test system: SF-295 CNS; settings: 10 µM unless noted
[18] = test system: SF-539 CNS; settings: 10 µM unless noted
[19] = test system: UACC-257 melanoma; settings: 10 µM
[20] = test system: M14 melanoma; settings: 10 µM unless noted

Measured: growth

IP(CCCSc1n(Cc2ccc3ccccc3c2)c(-c2ccccc2)c(-c2ccccc2)[n+]1Cc1ccc2ccccc2c1)(c1ccccc1)(c1ccccc1)c1ccccc1
inactive: [1] 26.3% | [2] 78.8% | [3] 63.5% | [4] 31.2% | [5] 22.8% | [8] 26.7% | [9] 87.2% | [11] 34.7% | [12] 25.3% | [13] 14.6% | [14] 32.5% | [15] 99.7% | [16] 23.8% | [17] 31.8% | [18] 35.3% | [20] 51.5%
active: [6] -1.48% | [7] 8.1% | [10] -9.45% | [19] 4.7%

COc1ccc(OC)c(NC2=C(Cl)C(=O)C(C)=C(C)C2=O)c1
inactive: [1] 85.8% | [2] 84.2% | [3] 103% | [4] 92.1% | [5] 98.4% | [6] 96.6% | [7] 87.2% | [8] 101% | [9] 102% | [10] 107% | [11] 104% | [12] 55.8% | [13] 98.7% | [14] 76.6% | [15] 107% | [16] 93.9% | [17] 100% | [18] 99% | [19] 86.8% | [20] 97.8%

O=S(=O)(Nc1ccc2c(c1)OC(F)(F)O2)c1ccc(-c2cnc(C3CC3)o2)cc1
active: [12] 9.69%
inactive: [1] 55.2% | [2] 60.8% | [3] 83.3% | [4] 35.9% | [5] 17.3% | [6] 66.7% | [7] 43.2% | [8] 47.7% | [9] 47.2% | [10] 47.4% | [11] 68.6% | [13] 50.2% | [14] 48.1% | [15] 49.5% | [16] 60.6% | [17] 22.6% | [18] 37.8% | [19] 58.9% | [20] 25.4%

Nc1ccc(-c2nnc(SCc3ccc(O)c4ncccc34)o2)cc1
inactive: [14] 33.8%
active: [1] 3.69% | [2] -12.5% | [3] -0.446% | [4] -5.24% | [5] -46.8% | [6] -36.8% | [7] -2.05% | [8] -1.54% | [9] 7.93% | [10] 1.77% | [11] 9.69% | [12] 3.52% | [13] -2.77% | [15] -14.8% | [16] 1.12% | [17] -21.6% | [18] -14.1% | [19] -20.4% | [20] -38.8%

CN(C)C(=O)C1=NC(CO)C(=O)N(c2ccc(Cl)cc2)N1 (stereo not given)
inactive: [1] 104% | [2] 105% | [3] 98.6% | [4] 98.9% | [5] 104% | [6] 91.4% | [7] 97.1% | [8] 99% | [9] 93.9% | [10] 105% | [11] 107% | [12] 109% | [13] 101% | [14] 97.9% | [15] 120% | [16] 97.8% | [17] 103% | [18] 95.8% | [19] 107% | [20] 92.8%

Cc1cc(Cl)cc(NS(=O)(=O)c2ccc(-c3cnc(C4CC4)o3)cc2)c1
active: [10] 2.78% | [12] 8.81% | [15] -0.916% | [17] 1.04% | [18] 6.15%
inactive: [1] 35.7% | [2] 60.5% | [3] 46.7% | [4] 41.7% | [5] 16.2% | [6] 66.5% | [7] 17.9% | [8] 31.8% | [9] 49.4% | [11] 24.7% | [13] 65.4% | [14] 35.4% | [16] 61.7% | [19] 68.2% | [20] 13.1%

CN1CCN(c2ccc3c(C(N)=O)c(NC(=O)c4ccc(C(C)(C)C)cc4)sc3c2)CC1
inactive: [1] 79.7% | [2] 104% | [3] 94.7% | [4] 86.6% | [5] 53.8% | [6] 79% | [7] 103% | [8] 76.2% | [9] 71.2% | [10] 70.1% | [11] 87.4% | [12] 21.2% | [13] 81.6% | [14] 90.6% | [15] 81.8% | [16] 97.6% | [17] 79.8% | [18] 63.6% | [19] 92.7% | [20] 90%

CC(c1ccccc1)N1C(=O)/C(=C/c2csc(C#N)n2)SC1=S (stereo not given)
inactive: [1] 101% | [2] 97% | [3] 99.8% | [4] 103% | [5] 106% | [6] 85.5% | [7] 75.4% | [8] 95.8% | [9] 91% | [10] 91.8% | [11] 87.7% | [12] 40.8% | [13] 82.4% | [14] 90.1% | [15] 90.1% | [16] 101% | [17] 103% | [18] 93.4% | [19] 81.7% | [20] 78.4%

NS(=O)(=O)Oc1ccc2nc(Nc3ccc(F)c(F)c3)ccc2c1
inactive: [1] 96.3% | [2] 90.5% | [3] 92.9% | [4] 99.4% | [5] 98.1% | [6] 115% | [7] 91.4% | [8] 79.6% | [9] 89.6% | [10] 93.8% | [11] 92.9% | [12] 67.6% | [13] 102% | [14] 94.3% | [15] 96.7% | [16] 88.1% | [17] 82.8% | [18] 89.9% | [19] 104% | [20] 87.9%

Cc1cc(=O)n2nc(-c3cn(C)c4ccc(Cl)cc34)sc2n1
inactive: [1] 92.1% | [2] 67.3% | [3] 97.2% | [4] 85.7% | [5] 78.6% | [6] 80.1% | [7] 89.2% | [8] 96.7% | [9] 102% | [10] 93.7% | [11] 90.1% | [12] 99.2% | [13] 93% | [14] 82.3% | [15] 59.5% | [16] 87% | [17] 105% | [18] 83% | [19] 97% | [20] 92%

Cc1cc(F)cc(NS(=O)(=O)c2ccc(-c3cnc(C4CC4)o3)cc2)c1
active: [7] 8.89% | [10] 1.45% | [12] 8.06% | [15] -3.39% | [17] -5.64% | [18] -1.6%
inactive: [1] 19.8% | [2] 53.8% | [3] 46.9% | [4] 34.2% | [5] 13.8% | [6] 35.6% | [8] 27.8% | [9] 47% | [11] 23.7% | [13] 59.2% | [14] 30.5% | [16] 63.6% | [19] 59.1% | [20] 19.5%

Cc1cc(C(=O)Nc2ccc(SC#N)cc2)c(C)o1
inactive: [1] 89.5% | [2] 77.7% | [3] 96.2% | [4] 63.9% | [5] 82.4% | [6] 110% | [7] 49.8% | [8] 82.4% | [9] 88.2% | [10] 106% | [11] 104% | [12] 93.3% | [13] 107% | [14] 92.4% | [15] 66.5% | [16] 66.6% | [17] 92.4% | [18] 98.8% | [19] 111% | [20] 101%

CN1CCN(Cc2ccc(NC(=O)c3cncc(C#Cc4cnc5ccc(O[C@H]6CCOC6)nn45)c3)cc2C(F)(F)F)CC1
active: [1] -53.5% | [2] -63.8% | [3] -36.4% | [4] -77.7% | [5] -77.7% | [6] -38.3% | [7] -72.1% | [8] -87.7% | [9] -89.7% | [10] -89.1% | [11] -78.9% | [12] 0.583% | [13] -87.5% | [14] -59.7% | [15] -76.9% | [16] -63.8% | [17] -81.8% | [18] -92% | [19] -52% | [20] -87.2%

Cc1ccc(NC(=O)c2cc(/C=C/C(=O)NO)cc(C(F)(F)F)c2)cc1Nc1nccc(-c2cccnc2)n1
active: [1] 2.29% | [4] -19.1% | [5] 2.09% | [6] -30.6% | [7] -73.1% | [9] -22% | [10] -65.2% | [12] 5.9% | [13] -19.2% | [14] -24.7% | [15] -8.53% | [16] -3.6% | [17] -4.95% | [18] -15.2% | [19] -38.8% | [20] -20.7%
inactive: [2] 17.5% | [3] 12.8% | [8] 61.2% | [11] 14.1%
